# Experiments:
# [1] = molecular target: T1, Inhibitor of nuclear factor kappa-B kinase subunit epsilon (Homo sapiens) (UniProt Q14164); settings: at 1 µM;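 note: reported values are averaged percent inhibition figures against human IKKε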
# T1 sequence (whole entry): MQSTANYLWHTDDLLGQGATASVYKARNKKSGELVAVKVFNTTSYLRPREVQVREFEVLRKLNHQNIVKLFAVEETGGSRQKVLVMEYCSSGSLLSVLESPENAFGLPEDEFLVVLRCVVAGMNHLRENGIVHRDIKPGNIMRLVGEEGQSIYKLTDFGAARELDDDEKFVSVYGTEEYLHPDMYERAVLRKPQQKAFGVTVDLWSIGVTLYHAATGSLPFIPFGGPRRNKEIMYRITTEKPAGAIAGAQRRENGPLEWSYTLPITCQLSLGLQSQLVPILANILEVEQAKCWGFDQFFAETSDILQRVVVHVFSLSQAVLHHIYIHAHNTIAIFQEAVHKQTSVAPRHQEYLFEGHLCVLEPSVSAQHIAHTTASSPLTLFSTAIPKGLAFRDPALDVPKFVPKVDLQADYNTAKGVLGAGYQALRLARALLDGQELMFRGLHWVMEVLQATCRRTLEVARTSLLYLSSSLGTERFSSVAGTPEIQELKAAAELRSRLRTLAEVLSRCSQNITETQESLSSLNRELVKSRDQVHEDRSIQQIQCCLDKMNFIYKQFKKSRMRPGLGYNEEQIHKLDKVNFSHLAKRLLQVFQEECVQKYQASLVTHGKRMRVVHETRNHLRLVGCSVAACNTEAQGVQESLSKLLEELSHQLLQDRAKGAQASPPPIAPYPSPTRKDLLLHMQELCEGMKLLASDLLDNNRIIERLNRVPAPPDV
# [2] = molecular target: T2, Serine/threonine-protein kinase Nek1 (Homo sapiens) (UniProt Q96PY6); settings: at 0.1 µM
# T2 sequence (whole entry): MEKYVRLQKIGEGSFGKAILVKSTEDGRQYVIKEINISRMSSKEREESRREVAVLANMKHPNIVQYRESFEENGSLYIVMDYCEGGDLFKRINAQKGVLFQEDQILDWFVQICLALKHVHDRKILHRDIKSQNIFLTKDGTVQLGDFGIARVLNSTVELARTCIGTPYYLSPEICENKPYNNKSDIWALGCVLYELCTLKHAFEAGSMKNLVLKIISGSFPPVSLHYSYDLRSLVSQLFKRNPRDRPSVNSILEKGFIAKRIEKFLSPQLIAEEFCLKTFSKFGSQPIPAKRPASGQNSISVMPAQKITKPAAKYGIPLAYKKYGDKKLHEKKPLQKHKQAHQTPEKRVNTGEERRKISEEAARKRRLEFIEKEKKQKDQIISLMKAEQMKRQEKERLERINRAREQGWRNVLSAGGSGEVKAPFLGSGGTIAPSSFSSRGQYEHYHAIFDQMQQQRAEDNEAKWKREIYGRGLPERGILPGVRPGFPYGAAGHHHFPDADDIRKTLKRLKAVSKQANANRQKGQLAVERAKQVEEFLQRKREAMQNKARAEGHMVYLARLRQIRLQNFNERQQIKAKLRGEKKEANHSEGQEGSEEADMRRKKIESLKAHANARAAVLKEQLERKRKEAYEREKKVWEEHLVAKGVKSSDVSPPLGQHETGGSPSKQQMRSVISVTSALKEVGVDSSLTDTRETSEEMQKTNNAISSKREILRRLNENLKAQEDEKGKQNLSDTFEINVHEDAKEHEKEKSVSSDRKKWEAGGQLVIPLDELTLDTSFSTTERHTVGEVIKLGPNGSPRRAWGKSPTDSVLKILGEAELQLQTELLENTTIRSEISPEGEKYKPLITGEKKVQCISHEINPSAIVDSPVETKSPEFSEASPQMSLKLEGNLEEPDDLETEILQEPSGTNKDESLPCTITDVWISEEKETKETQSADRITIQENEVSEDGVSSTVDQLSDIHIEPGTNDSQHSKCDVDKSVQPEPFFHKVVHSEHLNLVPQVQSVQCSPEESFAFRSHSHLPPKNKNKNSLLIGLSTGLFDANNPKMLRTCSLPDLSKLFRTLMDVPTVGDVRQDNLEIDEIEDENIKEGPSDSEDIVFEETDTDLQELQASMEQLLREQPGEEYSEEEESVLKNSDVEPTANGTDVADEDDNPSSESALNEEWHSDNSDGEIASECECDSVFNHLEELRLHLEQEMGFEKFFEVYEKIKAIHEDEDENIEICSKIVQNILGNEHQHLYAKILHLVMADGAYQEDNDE
# [3] = molecular target: T2, Serine/threonine-protein kinase Nek1 (Homo sapiens); settings: at 1 µM
# [4] = molecular target: T3, Serine/threonine-protein kinase Nek2 (Homo sapiens) (UniProt P51955); settings: at 0.1 µM
# T3 sequence (whole entry): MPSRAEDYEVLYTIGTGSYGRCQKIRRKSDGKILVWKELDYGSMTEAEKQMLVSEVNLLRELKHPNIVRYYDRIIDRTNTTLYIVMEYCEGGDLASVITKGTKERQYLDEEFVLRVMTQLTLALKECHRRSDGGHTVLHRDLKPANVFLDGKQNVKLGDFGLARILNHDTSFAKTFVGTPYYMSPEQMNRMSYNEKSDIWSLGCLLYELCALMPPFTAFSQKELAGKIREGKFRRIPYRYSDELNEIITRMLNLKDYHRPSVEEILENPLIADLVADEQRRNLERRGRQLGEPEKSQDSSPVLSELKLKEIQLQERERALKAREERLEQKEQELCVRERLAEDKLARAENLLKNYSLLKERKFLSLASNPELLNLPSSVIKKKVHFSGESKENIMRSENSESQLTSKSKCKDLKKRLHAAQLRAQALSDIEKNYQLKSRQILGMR
# [5] = molecular target: T3, Serine/threonine-protein kinase Nek2 (Homo sapiens); settings: at 1 µM
# [6] = molecular target: Serine/threonine-protein kinase Nek6 (Homo sapiens) (UniProt Q9HC98); settings: at 0.1 µM
# Sequence of Serine/threonine-protein kinase Nek6 (Homo sapiens) (Q9HC98 whole entry): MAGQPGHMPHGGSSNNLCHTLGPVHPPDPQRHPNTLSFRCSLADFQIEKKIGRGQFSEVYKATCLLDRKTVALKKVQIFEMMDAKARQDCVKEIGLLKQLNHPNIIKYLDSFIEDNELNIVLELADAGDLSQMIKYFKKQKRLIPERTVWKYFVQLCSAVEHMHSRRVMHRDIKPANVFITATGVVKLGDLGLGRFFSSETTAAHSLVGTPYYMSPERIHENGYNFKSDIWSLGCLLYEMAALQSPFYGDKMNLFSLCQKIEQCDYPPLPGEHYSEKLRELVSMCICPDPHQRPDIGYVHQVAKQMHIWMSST
# [7] = molecular target: Serine/threonine-protein kinase Nek6 (Homo sapiens) (UniProt Q9HC98); settings: at 1 µM
# [8] = molecular target: Serine/threonine-protein kinase Nek7 (Homo sapiens) (UniProt Q8TDX7); settings: at 0.1 µM
# Sequence of Serine/threonine-protein kinase Nek7 (Homo sapiens) (Q8TDX7 whole entry, looked up): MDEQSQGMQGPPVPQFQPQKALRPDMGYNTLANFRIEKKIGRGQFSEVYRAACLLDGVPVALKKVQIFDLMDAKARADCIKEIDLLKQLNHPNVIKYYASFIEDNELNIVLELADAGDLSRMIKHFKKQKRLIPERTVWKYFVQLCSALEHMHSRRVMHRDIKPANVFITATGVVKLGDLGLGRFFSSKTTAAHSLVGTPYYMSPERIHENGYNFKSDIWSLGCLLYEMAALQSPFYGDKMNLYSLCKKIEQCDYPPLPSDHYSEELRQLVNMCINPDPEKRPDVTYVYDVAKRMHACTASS
# [9] = molecular target: Serine/threonine-protein kinase Nek7 (Homo sapiens) (UniProt Q8TDX7); settings: at 1 µM
# [10] = molecular target: T4, Serine/threonine-protein kinase Nek9 (Homo sapiens) (UniProt Q8TD19); settings: at 0.1 µM;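 note: reported value is the mean percent inhibition of NEK9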
# T4 sequence (whole entry): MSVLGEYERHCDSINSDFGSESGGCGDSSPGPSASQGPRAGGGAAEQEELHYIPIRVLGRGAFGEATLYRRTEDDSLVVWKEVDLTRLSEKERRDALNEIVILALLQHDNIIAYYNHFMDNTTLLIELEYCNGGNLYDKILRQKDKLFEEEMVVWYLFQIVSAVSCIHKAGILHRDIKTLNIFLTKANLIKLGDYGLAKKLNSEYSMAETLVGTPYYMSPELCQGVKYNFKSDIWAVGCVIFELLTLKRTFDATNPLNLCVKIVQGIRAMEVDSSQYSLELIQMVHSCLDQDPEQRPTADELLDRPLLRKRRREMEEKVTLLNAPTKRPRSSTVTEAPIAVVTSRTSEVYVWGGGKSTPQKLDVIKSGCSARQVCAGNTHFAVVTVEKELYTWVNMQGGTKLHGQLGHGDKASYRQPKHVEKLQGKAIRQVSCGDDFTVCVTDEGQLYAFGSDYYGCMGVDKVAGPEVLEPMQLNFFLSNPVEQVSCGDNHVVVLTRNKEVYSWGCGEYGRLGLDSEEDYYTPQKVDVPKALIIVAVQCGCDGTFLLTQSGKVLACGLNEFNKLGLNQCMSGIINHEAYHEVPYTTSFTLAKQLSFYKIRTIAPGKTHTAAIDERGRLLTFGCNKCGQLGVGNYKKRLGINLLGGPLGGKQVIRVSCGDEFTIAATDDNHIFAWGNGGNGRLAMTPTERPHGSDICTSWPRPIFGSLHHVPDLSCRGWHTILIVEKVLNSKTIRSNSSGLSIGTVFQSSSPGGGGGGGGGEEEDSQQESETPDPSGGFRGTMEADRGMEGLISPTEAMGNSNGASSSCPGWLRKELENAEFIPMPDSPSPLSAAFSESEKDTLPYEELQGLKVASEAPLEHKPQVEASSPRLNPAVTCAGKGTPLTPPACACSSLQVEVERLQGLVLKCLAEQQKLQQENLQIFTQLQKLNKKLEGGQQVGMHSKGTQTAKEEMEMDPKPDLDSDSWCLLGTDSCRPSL
smiles,measurement,setting,value
Fc1cccc(COc2ccc(Nc3ncnc4cc(-c5ccc[nH]5)sc34)cc2Cl)c1,inhibition,[1],3.19%
same,inhibition,[2],1.42%
same,inhibition,[3],4.17%
same,inhibition,[4],3.51%
same,inhibition,[5],5.24%
same,inhibition,[6],1.65%
same,inhibition,[7],3.84%
same,inhibition,[8],5.51%
same,inhibition,[9],2.22%
same,inhibition,[10],1.71%
